# Assay results published in PubChem BioAssay AID651599 (National Center for Advancing Translational Sciences (NCATS), 2012).
# Records with an inconclusive call do not appear. Entries that show only a call come without a potency. Active and inactive are the calls of the source. Calls come from the whole dose curve; as a rule, active = well fitted inhibition curve with a large enough effect; inconclusive = small, poorly fitted or top-dose-only effect; inactive = no such curve, though single readings can be large or run the other way.
# Target: Tumor susceptibility gene 101 protein (Homo sapiens) (UniProt Q99816)
# Assay: qHTS Assay for Iinhibitors of HIV-1 Budding by Blocking the Interaction of PTAP/TSG101: Hit Validation in TR assay
# Conditions: Tsg101 binding domain + Texas Red-labeled PTAP peptide, fluorescence polarization, 20 min; series mostly up to 57.5 µM
# How it was run: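 Texas Red-PTAP peptide (50 nM) binding to Tsg101 binding domain (10 uM), both final, in pH 7.5 HEPES buffer, read as polarization after 20 min at room temperature; compounds pinned before peptide addition.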
# Potency is the fitted concentration of half-maximal effect.
# Sequence of Tumor susceptibility gene 101 protein (Homo sapiens) (Q99816 whole entry, looked up): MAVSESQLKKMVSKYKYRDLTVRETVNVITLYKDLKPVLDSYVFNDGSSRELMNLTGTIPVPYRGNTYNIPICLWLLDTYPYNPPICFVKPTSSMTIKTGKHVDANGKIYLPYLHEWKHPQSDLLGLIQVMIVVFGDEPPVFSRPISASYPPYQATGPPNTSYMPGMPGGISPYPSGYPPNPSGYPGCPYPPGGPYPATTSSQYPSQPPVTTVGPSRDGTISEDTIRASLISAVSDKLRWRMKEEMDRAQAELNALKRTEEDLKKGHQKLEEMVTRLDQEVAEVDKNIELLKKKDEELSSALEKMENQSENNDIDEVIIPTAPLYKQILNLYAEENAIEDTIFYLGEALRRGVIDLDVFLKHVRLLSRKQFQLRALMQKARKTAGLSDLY
row,Structure (SMILES),Potency
1,Cc1ccc2c(c1)c1nc3ccccc3nc1n2C,inactive
2,CCOC(=O)Cn1c(=NC(=O)c2ccc([N+](=O)[O-])s2)sc2ccccc21,inactive
3,COc1ccc(CCn2c(=N)c(S(=O)(=O)c3ccc(Cl)cc3)cc3c(=O)n4ccccc4nc32)cc1,inactive
4,Cn1nc(-c2ccccc2)c2nc3ccccc3nc21,inactive
5,O=[N+]([O-])c1ccc(-c2ccc(/C=N/Nc3nc(N4CCCC4)nc(N4CCCC4)n3)o2)cc1,inactive
6,Cc1cccc(N2C(=O)c3cccc4c(N)ccc(c34)C2=O)c1,inactive
7,Cc1cc2c(cc1C)NC(c1c(C)n(C)n(-c3ccccc3)c1=O)C1=C(CC(C)(C)CC1=O)N2 (centres undefined),inactive
8,O=c1nc2c(O)cccn2c2c1c(=O)[nH]c1ccccc12,inactive
9,O=C1/C(=C\c2ccc(-c3ccccc3Cl)o2)SC(=S)N1CC1CCCO1 (centres undefined),inactive
10,CCN(C(=O)c1sc2nc3n(c(=O)c2c1C)CCCC3)c1ccccc1F,inactive
11,O=c1[nH]nc(-c2ccc(F)cc2)cc1Cc1ccc(F)cc1,inactive
12,O=C1c2cccc3c(O)ccc(c23)C(=O)N1Cc1ccccc1,inactive
13,Nc1cccc(N2C(=O)c3cccc4c(N)ccc(c34)C2=O)c1,inactive
14,CCN(CC)C(=O)c1sc2nc(-c3cccs3)cc(-c3cccs3)c2c1N,inactive
15,Nc1ccc2nc3c(=O)n(C4CCCCC4)c(=O)[nH]c3nc2c1,inactive
16,COc1ccc(Nc2nc(-c3cccnc3)nc3ccccc23)cn1,inactive
17,Cn1cccc1/C=C1\SC(=S)N(NC(=O)c2ccccc2Cl)C1=O,inactive
18,N=C1CCC(=N)c2c1c(O)c1ccccc1c2O,inactive
19,CCN(CC)c1ccc(/C=c2\sc3nc4ccccc4n3c2=O)c(O)c1,inactive
20,COc1ccc(C(=O)c2sc3nc(C)cc(-c4cccs4)c3c2N)cc1OC,inactive

row,Structure (SMILES),Potency
1,CNc1ccc2c3c(cccc13)C(=O)N(C)C2=O,inactive
2,Fc1ccc(C2=CC(c3ccco3)n3ncnc3N2)cc1 (centres undefined),inactive
3,CCN1CC=C2C(C#N)=C(N)C(C#N)(C#N)C(CCc3ccccc3)C2C1 (centres undefined),11.6 µM (active)
4,CC1C2C(C)N(C)C(=O)N(C)C2N(C)C(=O)N1C (centres undefined),inactive
5,CCOC(=O)c1cnc2ccc(OC)cc2c1Nc1ccc(N2CCN(C)CC2)cc1,inactive
6,CCCCCOc1ccc(/C=c2\sc3nc(=O)c(-c4ccccc4)nn3c2=O)cc1OC,inactive
7,CCCN1CCCc2cc(CN)ccc21,inactive
8,CCOC(=O)N1CCN(c2nc3ccccc3nc2C(C#N)S(=O)(=O)c2ccc(C)cc2)CC1 (centres undefined),inactive
9,O=C1N=C(N2C=CC(=C3C=CNC=C3)C=C2)/C(=C/N=NC(=O)c2ccccc2O)S1,inactive
10,CC1CCCN(c2nc3ccccc3nc2C(C#N)S(=O)(=O)c2ccccc2)C1 (centres undefined),inactive
11,CCOC(=O)/C(C#N)=C(C)/C=C1\Sc2ccccc2N1CC,inactive
12,COc1ccc(-c2cc(C(F)(F)F)c3c(N)c(C(=O)NCCSC)sc3n2)cc1,inactive
13,C=CCOn1c(=O)c(-c2cc3ccccc3o2)[n+]([O-])c2ccccc21,inactive
14,COc1ccc(C2C(C(=O)c3cccs3)=C(O)C(=O)N2c2nnc(C)s2)cc1OC (centres undefined),inactive
15,CCCCOc1ccc(C2OC34CCCCC3C(C#N)(C#N)C2(C#N)C(=N)O4)cc1 (centres undefined),inactive
16,CCC(=O)Oc1ccc2c(c1)O/C(=C\c1ccco1)C2=O,inactive
17,Nc1ccc2c(c1)C/C(=C/c1ccco1)C2=O,inactive
18,COc1cccc2c1C(=O)c1c(O)c3c(c(O)c1C2=O)C[C@@](O)(C(C)=O)C[C@@H]3O[C@H]1C[C@H](N)[C@H](O)[C@H](C)O1,20.6 µM (active)
19,CCn1cc(C=C2C(=O)c3ccccc3C2=O)c2ccccc21,inactive
